Measurements as given in PubChem BioAssay.

molecular target: Dual specificity protein phosphatase 6 (Homo sapiens) (UniProt Q16828); assay: Primary imaging screen for DUSP6 inhibitors that restore phospho-Erk in transfected HeLa cells, chemical complementation (AID 609); details: HeLa MKP-3 transfected, phospho-Erk imaging KS statistic; at 10 µM; stronger effect = higher value; cells stimulated with TPA for 15 min;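 further: phospho-Erk level distribution per well compared with pooled transfected vehicle control wells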
Sequence (Q16828 whole entry, looked up): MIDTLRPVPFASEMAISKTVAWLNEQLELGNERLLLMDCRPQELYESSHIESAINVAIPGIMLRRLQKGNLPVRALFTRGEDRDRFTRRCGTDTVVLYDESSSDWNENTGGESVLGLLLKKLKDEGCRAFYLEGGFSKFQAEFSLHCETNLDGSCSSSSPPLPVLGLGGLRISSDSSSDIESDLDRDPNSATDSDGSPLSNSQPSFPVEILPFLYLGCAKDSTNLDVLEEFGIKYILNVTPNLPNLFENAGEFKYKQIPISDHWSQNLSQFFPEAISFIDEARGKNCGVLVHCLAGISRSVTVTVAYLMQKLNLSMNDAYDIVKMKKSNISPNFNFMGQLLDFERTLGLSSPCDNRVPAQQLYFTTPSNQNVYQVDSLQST

inhibition, inactive:
CCOC(=O)c1c(-c2cccs2)csc1NC(=O)CCCC(=O)O -5.81%
Fc1ccc(-c2cnc[nH]2)cc1 3.42%
CCOC(=O)c1[nH]c2ccc(Br)cc2c1NC(=O)CNC 11.9%
COc1ccc(C2(CN(C(C)=O)C(C)=O)CCCC2)cc1OC 1.98%
COc1ccccc1C1C(C#N)=C(N)Oc2cc(C)n(Cc3ccccn3)c(=O)c21 (centres undefined) 0.671%
Cc1ccc(C(=O)/C=C/Nc2cccc(O)c2)cc1 -8.59%
O=C(C1CC1(c1ccccc1)c1ccccc1)N1CCOCC1 (centres undefined) -0.584%
COC(=O)CNC(=O)c1c(C)cc(=O)oc1C 19.4%
COc1ccc(CCn2c(=N)c(C(=O)NCc3ccco3)cc3c(=O)n4ccccc4nc32)cc1 24.3%
Nc1nc(NC(=O)c2cccs2)nn1-c1ccccc1 14.4%
Cc1c(O)c(CN2CCCC(C)C2)cc2c3c(c(=O)oc12)CCC3 (centres undefined) -8.95%
COc1ccc(CCn2c(=N)c(C#N)cc3c(=O)n4ccccc4nc32)cc1 24.3%
Cn1c(SCC(=O)N2CCOCC2)nnc1-c1cccc(NC(=O)c2ccccc2F)c1 1.63%
O=C(NC1CCS(=O)(=O)C1)c1c(NC(=O)C2COc3ccccc3O2)sc2c1CCCC2 (centres undefined) 5.42%
COC(=O)C(NC(C)=O)(Nc1nc2ccc(S(C)(=O)=O)cc2s1)C(F)(F)F (centres undefined) 7.42%
COc1ccc2c(c1)C1(C)CC(C)(C)N2C(=O)N1c1ccccc1 (centres undefined) -3.95%
CCCCCn1c2nc3ccccc3nc2c2c(=O)n(CC(C)C)cnc21 15%
Nc1nnnn1/N=C/c1ccccn1 34.3%
Cc1nnc2n(-c3ccccc3)c(=O)c3c4c(sc3n12)CCCC4 -3.95%
CCc1nc2sc3c(c2c(=O)o1)CCCC3 -2.07%
CCOC(=O)CNC(=O)Nc1ccccc1C(=O)OC -7.67%
COc1ccc(C(=O)NCCCCCC(=O)O)cc1OC 18.9%
CCOC(=O)C1=C(CSc2nc(C)cc(C)c2C#N)OC(N)=C(C#N)C1c1cccs1 (centres undefined) -2.47%
COc1cc(NC(=O)NC(C)(C(F)(F)F)C(F)(F)F)cc(OC)c1OC -1.98%
COC(=O)C(NC(C)=O)(Nc1ccccn1)C(F)(F)F (centres undefined) 41.5%
CC1(C)CNC(=O)c2sc(N3CCOCC3)nc2C1 -0.159%
CCOC(=O)c1ccc(CC2S/C(=C(\C#N)C(C)=O)NC2=O)cc1 (centres undefined) 13.4%
CC(=Nc1cccc(O)c1)c1sc2ccccc2c1O 13.2%
COc1cccc(N2C(=O)C(O)=C(C(C)=O)C2c2ccc(OC)c(OC)c2)c1 (centres undefined) 2.46%
O=S(=O)(c1ccc2ccccc2c1)N(CC(O)CN1CCOCC1)c1ccccc1 (centres undefined) 1.42%
Cc1c(O)c(CN2CCCCC2)cc2c3c(c(=O)oc12)CCC3 -10.6%
O=S(=O)(NCc1cccnc1)c1cccc2nsnc12 -3.97%
Cc1cc(O)c(C(C)C)cc1N=C1CSC(=O)N1 12.8%
Cc1nc2sc(C#N)c(N)c2c2c1CCCC2 9.07%
N#C/C(C(=O)N1CCOCC1)=C1/SC(Cc2ccccc2)C(=O)N1c1ccccc1 (centres undefined) -2.09%
CN(CC(O)COc1ccc(OCC(O)CN(C)C2CCCCC2)cc1)C1CCCCC1 (centres undefined) 11.3%
Cn1c(=O)[nH]c(=O)c2c1nc(N(CCO)Cc1ccccc1)n2Cc1ccccc1Cl 1.63%
Cc1nn(-c2ccccc2)c2c1C(=O)NC(=O)C(C)(C)C2 -5.81%
Cc1ccc(-n2ncc3c(N4CCN(c5ccccc5)CC4)ncnc32)c(C)c1 -12.6%
